Tests used:
Conditions in all cases: concentration: 1 μM,replicates: in singlicate; n = 1
ADCK4 = test system: ADCK4
AKT1 = test system: AKT1
AKT2 = test system: AKT2
AKT3 = test system: AKT3
ALK = test system: ALK
AMPK-alpha1 = test system: T1, AMPK-alpha1
T1 construct: gene PRKAA1

AMPK-alpha2 = test system: T2, AMPK-alpha2
T2 construct: gene PRKAA2

ANKK1 = test system: ANKK1
ARK5 = test system: T3, ARK5
T3 construct: gene NUAK1

ASK1 = test system: T4, ASK1
T4 construct: gene MAP3K5

ASK2 = test system: T5, ASK2
T5 construct: gene MAP3K6

AURKA = test system: AURKA
AURKB = test system: AURKB
AURKC = test system: AURKC
AXL = test system: AXL
BIKE = test system: T6, BIKE
T6 construct: gene BMP2K

BLK = test system: BLK
BMPR1A = test system: BMPR1A
BMPR1B = test system: BMPR1B
BMPR2 = test system: BMPR2
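Also: KINOMEscan kinase panel screen.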

SMILES | %Inh (ADCK4) [%] | %Inh (AKT1) [%] | %Inh (AKT2) [%] | %Inh (AKT3) [%] | %Inh (ALK) [%] | %Inh (AMPK-alpha1) [%] | %Inh (AMPK-alpha2) [%] | %Inh (ANKK1) [%] | %Inh (ARK5) [%] | %Inh (ASK1) [%] | %Inh (ASK2) [%] | %Inh (AURKA) [%] | %Inh (AURKB) [%] | %Inh (AURKC) [%] | %Inh (AXL) [%] | %Inh (BIKE) [%] | %Inh (BLK) [%] | %Inh (BMPR1A) [%] | %Inh (BMPR1B) [%] | %Inh (BMPR2) [%]
C[C@@H](Oc1cc(-n2cnc3cc(-c4ccncc4)ccc32)sc1C(N)=O)c1ccccc1Cl [GSK479719] | 9 | 0 | 6 | 0 | 31 | 5 | 17 | 0 | 75 | 4 | 8 | 0 | 48 | 100 | 89 | 98.6 | 0 | 0 | 0 | 0
CN1CCN(CCNc2nc3cc(Oc4ccc(NC(=O)Nc5cc(C(F)(F)F)ccc5F)cc4)ccc3[nH]2)CC1.Cl.Cl [GW768504] | 22 | 4 | 0 | 0 | 0 | 9 | 11 | 0 | 29 | 0 | 0 | 9 | 22 | 13 | 82 | 0 | 14 | 12 | 0 | 0
FC(F)(F)c1cc(Br)cc(Nc2nccc(-c3cnn4ncccc34)n2)c1 [GW810578] | 27 | 6 | 6 | 20 | 0 | 24 | 16 | 27 | 40 | 0 | 25 | 9 | 16 | 16 | 3 | 29 | 0 | 8 | 7 | 0
Nc1nccc(-c2ccc3c(N)n[nH]c3c2)n1 [GSK1034945] | 33 | 0 | 10 | 0 | 20 | 0 | 0 | 31 | 0 | 0 | 0 | 0 | 0 | 51 | 0 | 94.4 | 25 | 12 | 87 | 0
Cc1cccc2c(-c3ccncc3)c(-c3ccc(F)cc3)nn12.Cl [GW461487] | 28 | 0 | 2 | 0 | 7 | 17 | 0 | 24 | 11 | 1 | 0 | 7 | 0 | 0 | 0 | 3 | 22 | 0 | 0 | 0
